Screening data as filed in PubChem.
TDP1 cell CPT: qHTS for Inhibitors of human tyrosyl-DNA phosphodiesterase 1 (TDP1): qHTS in cells in presence of CPT; chicken DT40 Tdp1-/-;hTDP1 cells + 20 nM CPT, ATP luminescence, 48 h; Potency, µM (highest dose often 46.2 µM), hits mostly inhibitors; actives 12% (n = 420,000); note: nearly all actives have a fitted effect of over 55% in size
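Cell growth measured by CellTiter-Glo luminescence after a minimum 48 h, 37 C compound exposure with 20 nM CPT in Tdp1-knockout DT40 cells stably expressing hTDP1, seeded 400/well; qHTS titration format.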
HT1080NT lethal: qHTS for induction of synthetic lethality in tumor cells producing 2HG: qHTS for the HT-1080-NT fibrosarcoma cell line; HT-1080-NT fibrosarcoma viability, CellTiter-Glo ATP luminescence, 48 h; Potency, µM (series often up to 46.1 µM), hits mostly cytotoxic; actives 1.6% (n = 360,000); AID 686970, 2013;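 note: NT is the 2HG producing partner of a matched IDH1 knockdown line; nearly all actives have a fitted effect of over 55% in size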
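Viability by CellTiter-Glo luminescence after 48 h compound exposure at 37C of HT-1080-NT cells (750/well, RPMI, 5% FBS). % activity scaled between DMSO wells and medium-only wells, then curve-fitted and categorized by curve class.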
HT1080 IDH1KD tx: qHTS for induction of synthetic lethality in tumor cells producing 2HG: qHTS for the HT-1080-IDH1KD cell line; HT-1080 IDH1 knockdown viability, ATP luminescence, 48 h; Potency, µM (series often up to 46.1 µM), usual class: cytotoxic; actives 2% (n = 360,000); AID 686971, 2013
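Cytotoxicity counter-line: IDH1KD HT-1080, 48 h, CellTiter-Glo. Curves classed by r2, magnitude and activity.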
ELG1 repair inh: qHTS screen for small molecules that inhibit ELG1-dependent DNA repair in human embryonic kidney (HEK293T) cells expressing luciferase-tagged ELG1 | HEK293T ELG1-luciferase reporter, luminescence, 16 h; DNA damage induced by 5-fluorouridine | AID 504467, 2011 | actives 2.3% (n = 330,000) | Potency, µM (highest dose often 46.1 µM), hits mostly inhibitors; note: nearly all actives have a fitted effect of over 55% in size
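Quantitative HTS, concentration-response format. 2,000 cells/well co-treated with 5-fluorouridine and compound, 16 hr in 5% CO2 at 37 °C; ONE-Glo luminescence read after 30 min.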
IL1B secr inh: qHTS for Inhibitors of Inflammasome Signaling: IL-1-beta AlphaLISA Primary Screen. THP-1 LPS/ATP IL-1B secretion, AlphaLISA, 16 h; hits give low values. activity change, % at 57.5 µM. actives 4.7% (n = 360,000). AID 743279, 2014; in the data active = activity change below about -50%; inconclusive = mostly about -30% to -49%
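THP-1 cells pretreated 1 hr with compounds (up to 57.5 uM final), then stimulated with LPS (250 ng/mL final) plus ATP (1.25 mM final); secreted IL-1B measured by AlphaLISA after 16 hr, decreased signal indicating inhibition.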
DT40 TDP1 no CPT: qHTS for Inhibitors of human tyrosyl-DNA phosphodiesterase 1 (TDP1): qHTS in cells in absence of CPT. DT40 Tdp1-/- hTDP1 cells, no CPT, ATP luminescence, 48 h. actives 15% (n = 420,000). Potency, µM (highest dose often 46.2 µM), usual class: inhibitors; note: nearly all actives have a fitted effect of over 55% in size
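DT40 Tdp1-/-;hTDP1 cells, no CPT (DMSO vehicle only), 400 cells/well; compounds pin-transferred; ≥48 hr, 37 °C; CellTiter-Glo 30 min RT dark, luminescence read.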
Hits are given with their value; – = inactive; ? = inconclusive; · = not tested or not shown; [ ] = another dose, or the depositor's remark. A selection: hits, their analogues and other compounds. The true share with any hit is near 19%. Unless noted, calls come from the whole dose curve; as a rule, active = well fitted curve in the direction sought with a large enough effect; inconclusive = small, poorly fitted or top-dose-only effect, or another doubt; inactive = no such curve, though single readings can be large; an effect the other way counts as inactive or inconclusive.

SMILES	TDP1 cell CPT	HT1080NT lethal	HT1080 IDH1KD tx	ELG1 repair inh	IL1B secr inh	DT40 TDP1 no CPT
CCc1ccc(N(CC(=O)NC(C)C)C(=O)CCC(=O)Nc2ccccn2)cc1	–	–	–	–	–	–
CC(C)c1ccc(S(=O)(=O)c2cc3cc(Br)ccc3oc2=O)cc1	–	13µM	13µM	–	–	?
Cc1ccc(NC(=O)/C(C#N)=C/c2cc(C)n(-c3ccc(N4CCOCC4)c([N+](=O)[O-])c3)c2C)c(C)c1	7.3µM	–	–	?	–	8.2µM
COc1ccc(NC(=S)NCCC(c2ccccc2)c2ccccc2)c(OC)c1	18µM	–	22µM	–	–	16µM
O=C(NCc1cc(Cl)cc(Cl)c1)c1ccc2sc([C@H]3C[C@H](O)[C@@H](CO)O3)nc2c1	21µM	–	–	·	–	?
CCCn1c(CN2CCN(C(=O)c3ccco3)CC2)nc2cc(S(=O)(=O)N(C)C)ccc21	–	–	–	–	–	?
CCOc1ccccc1NC(=O)CN(c1ccc(OC)cc1)S(=O)(=O)c1c(C)[nH]c(=O)[nH]c1=O	–	–	–	–	–	–
O=C(Nc1nc(=O)c2ccccc2s1)c1ccc(F)cc1	–	16µM	1.4µM	?	-99	–
C/C=C(\C)C(=O)NCCN1C2=NC[C@H](Cc3ccccc3)N2C[C@@H]1Cc1ccc(OC)cc1	?	–	–	·	?	?
Cc1cccc(NC(=S)NCCC(c2ccccc2)c2ccccc2)c1	?	–	–	?	–	16µM
Cc1noc(/C=C/c2cccnc2)c1[N+](=O)[O-]	21µM	21µM	?	?	-94	13µM
CCOc1ccc2[nH]c(=O)c(CN(Cc3ccco3)C(=O)c3ccc(Br)cc3)cc2c1	?	–	–	–	–	3.3µM
Cc1nc(SCC(=O)Nc2ccccn2)n[nH]1	–	–	–	–	–	–
COc1ccc(-c2noc(CCC(=O)NCCc3ccccc3)n2)cc1	–	–	–	?	–	?
CC12COC3(P(=O)(c4ccccc4)c4ccccc4)CC1CCC23CP(=O)(c1ccccc1)c1ccccc1 (centres undefined)	?	–	?	–	-52.3	?
O=S(=O)(c1cccc(C(F)(F)F)c1)N1CCN(S(=O)(=O)c2ccc3c(c2)OCCO3)CC1	·	·	·	–	·	·
Cc1ccc(C)c(N2CCN(S(=O)(=O)c3ccc4c(c3)C(C)(C)C(=O)N4C)CC2)c1	?	–	–	–	–	23µM
CCOC(=O)c1oc2ccccc2c1COC(=O)C(C)NC(=O)c1ccco1 (centres undefined)	?	–	–	–	–	?
Cc1c[nH]c2cccc(OCC(CNC(C)(C)C)OC(=O)c3ccccc3)c12 (centres undefined)	–	–	–	–	–	–
CCn1c(=O)cc(SCC(=O)NCc2ccccc2OC)c2ccccc21	?	·	·	·	·	23µM
O=C1CCCCC1Nc1ccc2ccccc2c1 (centres undefined)	–	–	–	·	-64	–
Fc1ccc(-n2ncc3c(N4CCC(Cc5ccccc5)CC4)ncnc32)cc1	–	·	·	·	·	–
O=C(Nc1cccc(Cl)c1)N1CCc2ccccc2C1	?	–	–	?	–	?
CCOC(=O)C1(Cc2ccccc2C)CCCN(S(=O)(=O)c2cccnc2)C1 (centres undefined)	?	–	–	?	–	16µM
O=C(O)c1ccccc1-c1ccccc1C(=O)NNc1ccccc1	–	–	?	–	–	–
CS(=O)(=O)c1ccc2sc(NC(=O)c3cc4ccccc4o3)nc2c1	?	–	–	?	–	23.1µM
O=C(Nc1ccncc1)c1cccc(S(=O)(=O)N2CCOCC2)c1	–	–	–	–	–	?
